Data as given in the supplement of paper PMC10720658.
± gives the standard deviation of the averaged measurements.

System: AEK1 (Tb927.3.2440)
Assay: percent reduction in TR-FRET probe signal relative to DMSO control; higher = stronger displacement of ATP-site probe (binding)
Details: 1 µM; incubation time 1 h

Row | Compound | percent reduction in TR-FRET probe signal [%]
1 | c1cncc(CN2CCC(n3ncc4c(N5CCOCC5)nc(-c5ccc6[nH]ccc6c5)nc43)CC2)c1 | 6.62 ± 13
2 | CCCS(=O)(=O)Nc1ccc(F)c(C(=O)c2c[nH]c3ncc(Cl)cc23)c1F | -8.04 ± 4.3
3 | CN1CCN(c2ccc(C(=O)Nc3n[nH]c4ccc(Cc5cc(F)cc(F)c5)cc34)c(NC3CCOCC3)c2)CC1 [Entrectinib (RXDX-101)] | -3.42 ± 2.4
4 | Cc1n[nH]c2ccc(-c3cncc(OC[C@@H](N)Cc4ccccc4)c3)cc12 | 14.1 ± 24
5 | CN(c1ncccc1CNc1nc(Nc2ccc3c(c2)CC(=O)N3)ncc1C(F)(F)F)S(C)(=O)=O.O=S(=O)(O)c1ccccc1 | 37.1 ± 14
6 | O=C(O)c1ccc(Nc2ncc3c(n2)-c2ccc(Cl)cc2C(c2c(F)cccc2F)=NC3)cc1 | -4.14 ± 5.4
7 | CN(c1ccccc1CNc1nc(Nc2ccc3c(c2)CC(=O)N3)ncc1C(F)(F)F)S(C)(=O)=O | 55.1 ± 4.3
8 | COc1cc2ncc(-c3ccccc3)nc2cc1OC [Tyrphostin AG 1296] | -3.11 ± 5.3
9 | CC1(COc2ccc3c(c2)ncn3-c2ccc3cccc(N4CCC(N)CC4)c3n2)COC1 | 18.8 ± 11
10 | CS(=O)(=O)c1ccc(-c2cnc(N)c(C(=O)Nc3ccccc3)n2)cc1 | 5.23 ± 4.7
11 | CCCS(=O)(=O)Nc1ccc(F)c(C(=O)c2c[nH]c3ncc(-c4ccc(Cl)cc4)cc23)c1F [Vemurafenib (PLX4032, RG7204)] | 4.16 ± 3
12 | N#CCNC(=O)c1ccc(-c2ccnc(Nc3ccc(N4CCOCC4)cc3)n2)cc1 | 16.3 ± 16
13 | COc1cc(Nc2ncc(F)c(Nc3ccc4c(n3)N(COP(=O)(O)O)C(=O)C(C)(C)O4)n2)cc(OC)c1OC [Fostamatinib (R788)] | 31.3 ± 1.3
14 | Cl.NC(=O)c1cnc(N[C@@H]2CCCC[C@@H]2N)nc1Nc1cccc(-n2nccn2)c1 | -0.93 ± 1.4
15 | Cc1[nH]c(/C=C2\C(=O)Nc3ccccc32)c(C)c1CCC(=O)O [TSU-68 (SU6668, Orantinib)] | 1.55 ± 4
16 | CC(=O)Nc1nc(C)c(-c2ccc(Cl)c(S(=O)(=O)NCCO)c2)s1 | -6.5 ± 15
17 | C=CC(=O)Nc1cccc(Oc2nc(Nc3ccc(N4CCN(C)CC4)cc3OC)ncc2Cl)c1 | 3 ± 23
18 | N[C@@H]1CCCN(c2c(/C=C3\SC(=O)NC3=O)cccc2-c2ccccc2)C1 | -4.54 ± 7.8
19 | N#Cc1c(O)c2c(-c3ccc(-c4ccccc4O)cc3)csc2[nH]c1=O | -7.05 ± 2.1
20 | CNc1nc(Nc2cnn([C@H]3CCN(C4COC4)C[C@@H]3F)c2Cl)ncc1C(F)(F)F | 9.94 ± 3.4
21 | CN1CCCN(C(=O)c2cccc(-c3ccc(/C=C4/C(=O)Nc5ccc(Cl)cc54)o3)c2)CC1.Cl | -0.203 ± 9.8
22 | O=c1sn(-c2cccc3ccccc23)c(=O)n1Cc1ccccc1 [Tideglusib] | -35 ± 6.7
23 | CCC[C@H](NC(=O)/C(C#N)=C/c1cccc(Br)n1)c1ccccc1 [Degrasyn (WP1130)] | 2.37 ± 17
24 | CO[C@H]1C[C@@H]2CC[C@@H](C)[C@@](O)(O2)C(=O)C(=O)N2CCCC[C@H]2C(=O)O[C@H]([C@H](C)C[C@@H]2CC[C@@H](OP(C)(C)=O)[C@H](OC)C2)CC(=O)[C@H](C)/C=C(\C)[C@@H](O)[C@@H](OC)C(=O)[C@H](C)C[C@H](C)/C=C/C=C/C=C/1C [Ridaforolimus (Deforolimus, MK-8669)] | 1.74 ± 22
